High-throughput results deposited in PubChem BioAssay by National Center for Advancing Translational Sciences (NCATS).
The full list was thinned out, with hits kept by preference.
SARS PLP yeast: qHTS of Yeast-based Assay for SARS-CoV PLP | Potency, µM (highest dose often 32.9 µM), actives largely listed as activators | S. cerevisiae expressing SARS-CoV PLpro, growth rescue | 0.19% of 330,000 active; calls by dose curve; note: nearly all actives have a fitted effect of over 55% in size
Shiga toxin inh: A qHTS for Small Molecule Inhibitors of Shiga Toxin; Vero cells, Shiga toxin protein synthesis inhibition reporter; inhibition, % at 38.7 µM; 9.2% of 290,000 active; in the data active = inhibition mostly above about 28%, no sharp cut-off; inactive = mostly below about 43%
AmpC inh no detg: qHTS Inhibitors of AmpC Beta-Lactamase (assay without detergent); 0.52% of 330,000 active; P00811; AmpC nitrocefin hydrolysis, absorbance 480 nm, 0.0001% Triton; Potency, µM (series often up to 57.1 µM), most hits filed as inhibitors; note: nearly all actives have a fitted effect of over 20% in size
Target sequence (P00811 whole entry, looked up): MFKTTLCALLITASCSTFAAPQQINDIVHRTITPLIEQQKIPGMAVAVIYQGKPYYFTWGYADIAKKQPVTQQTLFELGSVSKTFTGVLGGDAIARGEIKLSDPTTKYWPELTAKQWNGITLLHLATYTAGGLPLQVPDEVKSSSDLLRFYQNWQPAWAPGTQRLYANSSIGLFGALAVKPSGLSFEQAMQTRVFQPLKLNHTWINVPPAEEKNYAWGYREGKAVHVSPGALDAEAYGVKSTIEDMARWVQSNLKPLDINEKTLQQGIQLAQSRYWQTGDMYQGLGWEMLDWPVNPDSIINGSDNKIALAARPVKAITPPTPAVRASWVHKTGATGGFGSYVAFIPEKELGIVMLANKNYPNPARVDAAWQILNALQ
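AmpC (5.3 nM in the dispensed reagent) in 20 mM phosphate pH 7.0 with 0.01% (detergent screen) or 0.0001% Triton X-100 was preincubated with compounds for 15 min at room temperature. Nitrocefin was then added from an 800 uM solution, and hydrolysis was followed at 480 nm.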
CHX counter: Cycloheximide Counterscreen for Small Molecule Inhibitors of Shiga Toxin; cell reporter, cycloheximide protein synthesis inhibition counterscreen; max response, %; 12% of 300,000 active; in the data active = max response mostly above about 13%, no sharp cut-off; inactive = mostly below about 14%; note: read at 38.3 µM for the half of the compounds with a filed dose
AMA1-RON2 inh: qHTS for Inhibitors of AMA1-RON; Towards Development of Antimalarial Drug Lead: Primary Screen; Plasmodium falciparum AMA1 (3D7) - RON2 peptide interaction; AlphaScreen AMA1-biotinylated RON2 peptide binding; Potency, µM (highest dose often 58.2 µM), most hits filed as inhibitors; 0.2% of 360,000 active; AID 720542, 2013; note: nearly all actives have a fitted effect of over 45% in size
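AMA1 (3D7) with his tag at 25 nM final met compounds first, then biotinylated RON2 peptide at 25 nM; detection used donor plus acceptor beads, 10 µg/mL apiece, read by AlphaScreen after 30 min at room temperature.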
AmpC detergent: qHTS Inhibitors of AmpC Beta-Lactamase (assay with detergent). AID 485294, 2010. AmpC hydrolysis of nitrocefin, absorbance 480 nm, 0.01% Triton. 0.041% of 370,000 active. Potency, µM (top dose mostly 114 µM), hits mostly inhibitors; note: nearly all actives have a fitted effect of over 25% in size
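AmpC (5.3 nM in the dispensed reagent) in 20 mM phosphate pH 7.0 with 0.01% (detergent screen) or 0.0001% Triton X-100 was preincubated with compounds for 15 min at room temperature. Nitrocefin was then added from an 800 uM solution, and hydrolysis was followed at 480 nm.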
Of the large screens only hits and unclear results are named; the others gave an inactive call. Unless noted, calls come from the whole dose curve; as a rule, active = well fitted curve in the direction sought with a large enough effect; inconclusive = small, poorly fitted or top-dose-only effect, or another doubt; inactive = no such curve, though single readings can be large; an effect the other way counts as inactive or inconclusive.

Cc1cc2nc(-c3ccc(SCC(=O)N4CCOCC4)nc3)[nH]c2cc1C	Shiga toxin inh 70, CHX counter 33
Cc1ccc(NC(=O)NCc2c(C)nn(C)c2C)cc1Cl	Shiga toxin inh 75, CHX counter 26
N=c1c(C(=O)NCc2ccc(F)cc2)cc2c(=O)n3ccccc3nc2n1CCCN1CCOCC1	SARS PLP yeast inconclusive, AmpC detergent inconclusive
Cc1cccc(N2C(=O)N3[C@H](c4ccc(Cl)cc4)[C@@H]4C(=O)N(C5CCCCC5)C(=O)[C@@H]4[C@]3(Cc3ccc(Cl)cc3)C2=O)c1	none
Cc1ccc(-c2noc(CCC(=O)N3CCCC3)n2)cc1	Shiga toxin inh 46, CHX counter 27
COc1ccc(Cl)cc1N(C)C(=O)C(=O)Nc1ccc2nc3n(c(=O)c2c1)CCCCC3	none (no result: SARS PLP yeast, Shiga toxin inh, AmpC inh no detg, CHX counter, AMA1-RON2 inh)
COc1cccc(NC(=O)NCCC2=CCCCC2)c1	Shiga toxin inh 74, CHX counter 19
COc1ccc(S(=O)(=O)Nc2cccc(-c3ccc(N4CCCC4)nn3)c2)c(OC)c1	none (no result: SARS PLP yeast, Shiga toxin inh, AmpC inh no detg, CHX counter, AMA1-RON2 inh)
CCOC(=O)C1CCN(C(=O)c2cc(COc3ccc(F)cc3F)on2)CC1	Shiga toxin inh 127, CHX counter 63
Cn1c(O)c(C=NCc2ccco2)c(=O)n(C)c1=O	none
Cc1ccc(N=CC=C2OC(C)(C)C(C)(C)O2)c(C)c1	none
CCOc1ccc(CCNC(=O)CN2CCN(Cc3ccc(F)cc3Cl)C2=O)cc1OCC	none (no result: SARS PLP yeast, Shiga toxin inh, AmpC inh no detg, CHX counter, AMA1-RON2 inh)
Cc1ccc(C(C)(C)NC(=O)C2CCC(=O)N(Cc3ccccc3F)C2)cc1 (stereo not given)	CHX counter 16
Cc1cc(OCc2cccc(Cl)c2)c(C)cc1CN1CCOCC1	CHX counter 23.8
Cc1ccc2cccc(OCc3ccc(Br)cc3)c2n1	none
COc1ccc(C(=O)/C=C/c2ccccc2C(F)(F)F)cc1	CHX counter 26
CN(c1cnn(-c2ccccc2)c(=O)c1Cl)n1cccc1	Shiga toxin inh 56.4, CHX counter 34.5
COc1ccc(Nc2ccccc2N)cc1	Shiga toxin inh 44, AMA1-RON2 inh inconclusive
COc1cccc(C(c2sc3nc(C)nn3c2O)N2CCN(c3ccccc3F)CC2)c1 (stereo not given)	none
Cc1c(OC(C)C(=O)NCc2ccncc2)ccc2c3c(c(=O)oc12)CCC3 (stereo not given)	none
CC(C)(C)C(=O)Nc1nnc(-c2ccccc2)c(-c2ccccc2)n1	none
O=S(=O)(Nc1cccc(-c2ccc(N3CCCCCC3)nn2)c1)c1ccccc1	none (no result: SARS PLP yeast, Shiga toxin inh, AmpC inh no detg, CHX counter, AMA1-RON2 inh)
O=C(Cc1cccs1)NCc1ccncc1	AmpC detergent inconclusive
CC(=O)CSc1nc2cc3c(cc2cc1C#N)OCCO3	none
CN(CCN1CCOCC1)Cc1nc(-c2ccc(Cl)cc2)no1	none
Cc1ccc(NC(=O)Nc2ccccc2C(N)=O)cc1	Shiga toxin inh 63, CHX counter 29
COC(=O)C(C)(C)ONC(=O)Nc1ccc(Br)cc1	none
CCCN=C1N/C(=C\c2ccco2)C(=O)N1c1ccccc1	none
Cc1cc2n(n1)C(c1c[nH]c3ccccc13)Nc1ccccc1-2 (stereo not given)	Shiga toxin inh 41, CHX counter 29
O=C(Nc1nnc(SCc2ccccc2)s1)c1cccs1	none
COC(=O)CCSCc1cn2cc(Cl)ccc2n1	CHX counter 16.0
CCCc1nnc(-c2ccc(OC)cc2)o1	Shiga toxin inh active, CHX counter 34
Cc1ccc(-n2cc(CN3CCN(Cc4nccn4C)CC3)c(-c3ccc(F)cc3)n2)cc1	CHX counter 15
COc1ccccc1CN1CC(C(=O)N2CCCCO2)CCC1=O (stereo not given)	Shiga toxin inh 71, CHX counter 31
Cc1ccc(C(=O)NC(=S)N2CCN(c3ccccc3F)CC2)cc1	Shiga toxin inh 34.7, AmpC detergent inconclusive
COc1ccc(CCNC(=O)c2cc3sc(Cl)cc3n2C)cc1OC	AmpC inh no detg 50µM, AmpC detergent inconclusive
CCc1nc2ccc(C(=O)NCCCn3ccnc3)cn2c1N(CC)Cc1cccc(Br)c1	none (no result: SARS PLP yeast, Shiga toxin inh, AmpC inh no detg, CHX counter, AmpC detergent)
COc1ccc(N2C(=O)C(Cl)=C(Nc3ccc(OC)cc3OC)C2=O)cc1	CHX counter 44
N#C/C(=C/c1ccccc1[N+](=O)[O-])c1nc(C2CC2)cs1	CHX counter 25, AMA1-RON2 inh inconclusive
CN(C(=O)c1ccc2c(=O)n3c(nc2c1)CCCCC3)c1cccc(Cl)c1	CHX counter 18
Cc1ccc(NC(=O)c2ccc(Cl)cc2Cl)cc1O	Shiga toxin inh 94.4, CHX counter 38.5
O=C(Nc1ccccc1)c1nc2ccccc2s1	Shiga toxin inh 89, CHX counter 48
O=C(O)c1cccc(Nc2ncnc3sccc23)c1	CHX counter 25
COc1ccc(-n2c(C)cc3cc(OC(C)=O)ccc32)cc1	CHX counter 11
O=C(CN1C(=O)NC2(CCCCC2)C1=O)N(Cc1ccco1)Cc1cccs1	AmpC detergent inconclusive (no result: Shiga toxin inh, CHX counter)
Cc1ccc(NS(=O)(=O)c2ccc(CCC(=O)NCCCOC(C)C)cc2)cc1	AmpC detergent inconclusive
COc1cc(C(=O)NC(=S)N2C[C@H]3C[C@H](C2)c2cccc(=O)n2C3)cc(OC)c1OC	none
Cc1nn(Cc2ccccc2)c(C)c1C(=O)NCC(c1cccs1)N1CCOCC1 (stereo not given)	none (no result: Shiga toxin inh, CHX counter)
Cc1ccnc(NC(=O)CCC2COc3ccccc3O2)c1 (stereo not given)	CHX counter 13
CCC(=O)C1=C(O)C(c2cccc(Oc3ccccc3)c2)CCC1=O (stereo not given)	none
COc1ccc(/C(N)=N/OC(=O)C2CCC(=O)N2S(=O)(=O)c2ccc(C)cc2)cc1OC (stereo not given)	none
CCCOC(=O)c1ccc(NS(=O)(=O)c2cccs2)cc1	AmpC detergent inconclusive
O=C(Nc1nccs1)c1cccc(NC(=O)C2CC2)c1	none
CC(C)c1onc(C(=O)Nc2cccnc2Cl)c1[N+](=O)[O-]	none
COc1cnn(-c2ccc(C)cc2)c(=O)c1SCc1ccccc1	Shiga toxin inh 84, CHX counter 38
COc1ccccc1OCc1ccc(C(=O)NCc2ccco2)o1	AmpC inh no detg 0.28µM
CC(=O)c1ccc(N2CCN(C(=O)C3CCCN(S(=O)(=O)c4cnc[nH]4)C3)CC2)cc1 (stereo not given)	CHX counter 22
CCCc1nnc(SCC(=O)N2CCCC2)n1Cc1ccco1	none
Cc1nc(SCc2cccc(Oc3ccccc3)c2)n[nH]1	CHX counter 46
CCC(CO)Nc1ncnc2c1cnn2-c1ccc(OC)cc1 (stereo not given)	Shiga toxin inh 53.4, CHX counter 36.8
C=CCOc1ccccc1CN1CCC(C(=O)Nc2cccc(-c3ccn[nH]3)c2)CC1	none
